# CIT2 TOR yeast: alters CIT2-GFP fluorescence in TOR pathway yeast screen | S. cerevisiae CIT2-GFP strain, flow cytometry, 3 h; 100 means same as DMSO wells | GFP response vs DMSO, % at 10 µM | 0.065% of 320,000 active;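 active = GFP response relative to DMSO above a set limit, near the screen mean plus 3 SD, cut at about 150% in these data; inconclusive = Fewer than 70 cells measured for a yeast strain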;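 note: ratio of well median GFP fluorescence to mean of DMSO wells on the plate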
# LAP4 TOR yeast: modulators of TOR pathway LAP4-GFP in S. cerevisiae; S. cerevisiae LAP4-GFP multiplex, flow cytometry GFP, 3 h; median GFP as percent of DMSO wells; GFP response vs DMSO, % at 10 µM; 0.34% of 320,000 active; AID 2023;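 active = GFP response vs DMSO above a set limit, about the screen mean plus 3 SD, cut at about 150% in these data; inconclusive = under 70 cell events counted for the yeast strain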
# RPL19A-GFP yeast: modulators of TOR pathway RPL19A-GFP in S. cerevisiae; S. cerevisiae RPL19A-GFP strain, flow cytometry, 3 h; active compounds read low; percent response vs DMSO, % at 10 µM; 0.3% of 330,000 active; AID 2025;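 active = percent response vs DMSO below 50%; inconclusive = fewer than 70 events counted for the yeast strain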;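 note: median channel GFP fluorescence of the barcoded RPL19A-GFP strain; ratio of sample median GFP to plate DMSO average so 100% = DMSO; lower means less RPL19A-GFP as with rapamycin TOR inhibition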
# MEP2-GFP yeast: modulators of TOR pathway MEP2-GFP in S. cerevisiae | S. cerevisiae MEP2-GFP strain, flow cytometry GFP, 3 h; 100% = DMSO control level | GFP response vs DMSO, % at 10 µM | 0.51% of 330,000 active | AID 2016;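 active = GFP response versus DMSO above a set limit, roughly screen mean plus 3 SD, cut at about 180% in these data; inconclusive = fewer than 70 cells counted for a yeast strain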;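 note: median GFP fluorescence of the barcode-gated MEP2-GFP cells per well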
# AGP1 TOR yeast: yeast TOR pathway AGP1-GFP modulation; GFP response vs DMSO, % at 10 µM; 0.02% of 320,000 active; S. cerevisiae AGP1-GFP multiplex flow cytometry, 3 h; GFP as percent of DMSO wells;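 active = GFP response relative to DMSO above a set limit, near screen average plus 3 SD, cut at about 150% in these data; inconclusive = fewer than 70 cells counted for the yeast strain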;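 note: median GFP channel fluorescence of the gated AGP1 strain per well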
# Numbers without * were called inactive; i = inactive; ? = inconclusive; . = not tested or not shown; [ ] = remark or other dose. Sampled rows, rich in hits. Any-hit rate of the full collection: about 0.92%.
SMILES,CIT2 TOR yeast,LAP4 TOR yeast,RPL19A-GFP yeast,MEP2-GFP yeast,AGP1 TOR yeast
C#CCOCCOCCOCCNc1nc(N2CCN(C(=O)CCCCCCCCCCNC(=O)Cn3cc(CCCCCN)nn3)CC2)nc(N2CCN(C(=O)CCCCCCCCCCNC(=O)[C@@H](CCC(=O)O)n3cc(CCCCCN)nn3)CC2)n1,88,145,93,90,84
O=C1/C(=C/c2ccncc2)SC(=S)N1C1CCCCC1,83,112,96,102,96
CC(C)[C@H](NC(=O)[C@@H]1CSC2c3ccccc3C(=O)N21)C(=O)NCc1ccncc1 (stereo partly specified),?,89,27*[may fluoresce violet],163,?
NS(=O)(=O)c1ccc(NC(=O)CN2C(=O)CCC2=O)cc1,?,86,46*[may fluoresce violet],812*[may fluoresce violet],25
C#CCOCCOCCOCCNc1nc(N2CCN(C(=O)CCCCCCCCCCNC(=O)[C@H](CCCCN)n3cc(CCCC(=O)O)nn3)CC2)nc(N2CCN(C(=O)CCCCCCCCCCNC(=O)[C@H](CCCCN)n3cc(CCCC(=O)O)nn3)CC2)n1,81,121,88,86,81
CC(C)S(=O)(=O)c1csc(C(=O)Nc2ccc(F)cc2)c1N,96,110,100,95,101
COc1ccc(CCC(=O)N2CCCc3ccccc32)cc1,?,73,50,649*[may fluoresce violet],?
CCOC(=O)c1cc(C)[nH]c(=O)c1C#N,?,70,33*[may fluoresce violet],680*[may fluoresce violet],?
Cc1ccc(S(=O)(=O)N2CCOCC2)cc1C(=O)N1CCN(S(=O)(=O)c2cccs2)CC1,102,99,98,102,104
COc1ccccc1NS(=O)(=O)c1cccc(-n2c(O)c(C=Nc3ccccc3C(=O)O)c3ccccc3c2=O)c1,109,82,107,100,104
CCOc1ncccc1C(=O)NCCc1ccc(S(N)(=O)=O)cc1,?,60,38*[may fluoresce violet],231*[may fluoresce violet],?
CNc1nc(C)c([N+](=O)[O-])c(Nc2ccc(OC)cc2)n1,105,101,106,107,104
c1ccc(-c2nc3ccccn3c2-c2ccccc2)cc1,109,117,100,96,104
Cc1nn(C)cc1CN(C)S(=O)(=O)c1cccc([N+](=O)[O-])c1,88,87,94,93,88
CC(C)(C)S(=O)(=O)c1cnc2c(-c3ccc(F)cc3)cnn2c1N,93,84,87,92,91
Cc1ccccc1NC(=O)C1CCN(c2cc(-c3ccccc3)nc3ncnn23)CC1,?,61,60,257*[may fluoresce violet],?
Cc1ccc(N=c2oc3cc(O)ccc3cc2C(N)=O)cc1,?,93,49*[may fluoresce violet],614*[may fluoresce violet],69
NNC(=O)Cn1nc(-c2ccccc2)c2ccccc2c1=O,96,96,103,105,90
CCOc1ccccc1NC(=O)CSc1nccn1-c1ccccc1,?,90,.,264*[may fluoresce violet],?
CCN(CC)c1ccc(S(=O)(=O)N2CCOCC2)cc1NC(=O)CSc1nnc(N)s1,92,100,106,104,98
Clc1ccc(Nc2ncnc3ccc(Br)cc23)cc1,76,166*,92,89,80
COC(=O)c1ccc(NC(=O)C23CCC(C)(C(=O)O2)C3(C)C)cc1 (stereo unspecified),96,150*,97,95,108
Cc1ccc(S(=O)(=O)Nc2cc(Cl)c(O)c3ncccc23)cc1,103,154*,103,97,99
O=C(Cc1cccs1)N1CCCC(c2nc3c(nnn3Cc3ccccc3Cl)c(=O)[nH]2)C1 (stereo unspecified),?,95,50*[may fluoresce violet],294*[may fluoresce violet],?
Cn1cnc([N+](=O)[O-])c1S(=O)(=O)c1cccc(Cl)c1,106,110,96,177*,123
O=C(C1CC1)N1CCc2cc(Br)cc(S(=O)(=O)N3CCOCC3)c21,?,78,18*[may fluoresce violet],214*[may fluoresce violet],?
O=C1CNC(=S)N1Cc1ccc(F)cc1,?,113,45*[may fluoresce violet],359*[may fluoresce violet],?
Cc1[nH]n(-c2ccccc2)c(=O)c1/C=N/Nc1nncc(-c2ccccc2)n1,89,271*,89,113,88
COc1ccc(OCC(O)CNC(=O)/C=C/c2cccc([N+](=O)[O-])c2)cc1 (stereo unspecified),104,97,87,177*,23

# Bioassay records (PubChem BioAssay)
